Screens as filed in PubChem BioAssay.
The full list was thinned out, with hits kept by preference.
Shiga toxin inh = blocks Shiga toxin action in Vero cells; Vero cells, Shiga toxin protein synthesis inhibition reporter; inhibition, % at 38.7 µM; 9.2% of 290,000 active; in the data active = inhibition mostly above about 28%, no sharp cut-off; inactive = mostly below about 43%; note: 0% is about no effect
NS1 inh = blocks influenza NS1 protein function; Potency, µM (top dose mostly 46.1 µM), inactives show top-dose activity, positive = more growth; 0.4% of 270,000 active; AID 2326; note: potency is the fitted concentration of half-maximal effect; actives are rising curves; nearly all actives have a fitted effect of over 50% in size
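A cell-based growth assay was used: compounds that relieve NS1-induced slow growth of budding yeast raise OD600. Assay medium was yeast nitrogen base with ammonium sulphate and -URA supplement, pH 6.0, with 2% galactose.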
SARS PLP yeast = blocks SARS-CoV papain-like protease in a yeast assay | Potency, µM (doses to about 32.9 µM), for the others: at the highest dose activity, positive = growth rescue, hits mostly activators | S. cerevisiae expressing SARS-CoV PLpro, growth rescue | 0.19% of 330,000 active; note: potency is the fitted concentration of half-maximal effect; 0% is about no effect; nearly all actives have a fitted effect of over 55% in size
LmPK inh = LmPK (Leishmania mexicana) enzyme inhibition. purified LmPK, Kinase-Glo ATP luminescence, 1 h. Potency, µM (titrated, usually from 57.5 µM), inactives show at the highest dose activity change, negative = inhibition, usual class: inhibitors. Q27686. 0.37% of 290,000 active. AID 1721; active = well fitted curve in the direction sought with a large enough effect; inconclusive = small, poorly fitted or top-dose-only effect, or another doubt; inactive = no such curve, though single readings can be large; an effect the other way counts as inactive or inconclusive; note: potency is the fitted concentration of half-maximal effect; % is set by controls: 0 for no effect and ±100 for the full control effect
Target sequence (Q27686 whole entry, looked up): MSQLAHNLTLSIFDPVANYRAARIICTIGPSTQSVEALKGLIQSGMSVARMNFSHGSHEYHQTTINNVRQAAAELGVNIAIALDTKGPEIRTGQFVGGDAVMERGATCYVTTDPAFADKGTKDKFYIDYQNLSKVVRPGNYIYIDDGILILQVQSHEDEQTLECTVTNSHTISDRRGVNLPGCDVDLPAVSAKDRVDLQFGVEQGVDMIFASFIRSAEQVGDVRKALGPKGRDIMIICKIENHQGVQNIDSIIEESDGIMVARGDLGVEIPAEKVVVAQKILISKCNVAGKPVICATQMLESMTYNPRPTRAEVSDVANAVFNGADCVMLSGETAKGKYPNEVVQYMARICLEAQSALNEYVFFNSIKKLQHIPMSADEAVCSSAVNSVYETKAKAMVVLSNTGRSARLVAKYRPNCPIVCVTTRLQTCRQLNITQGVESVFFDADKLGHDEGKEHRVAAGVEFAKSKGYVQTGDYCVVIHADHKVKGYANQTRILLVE
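qHTS format; LmPK 0.1 nM; substrates PEP 0.5 mM and ADP 0.1 mM. One-hour room-temperature incubation, then coupled luciferase luminescence; 0.5 nM enzyme wells mark activation.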
Tb PYK inh = blocks Trypanosoma brucei pyruvate kinase | TbPYK enzyme, Kinase-Glo Plus ATP luminescence, 45 min | Potency, µM (top dose mostly 76.8 µM), for the others: at the top dose activity, negative = inhibition, usual class: inhibitors | 0.12% of 410,000 active | AID 624173; active = well fitted curve in the direction sought with a large enough effect; inconclusive = small, poorly fitted or top-dose-only effect, or another doubt; inactive = no such curve, though single readings can be large; an effect the other way counts as inactive or inconclusive; note: potency is the fitted concentration of half-maximal effect; % is set by controls: 0 for no effect and ±100 for the full control effect; nearly all actives have a fitted effect of over 50% in size
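Glycolytic pyruvate kinase of T. brucei was incubated with substrate, test compound and 130 uM ADP for 45 minutes at room temperature. Luminescent Kinase-Glo Plus signal was measured after 10 minutes.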
CHX counter = counter-screen hit for Shiga toxin inhibitors, cycloheximide. max response, %. 12% of 300,000 active. cell reporter, cycloheximide protein synthesis inhibition counterscreen; in the data active = max response mostly above about 13%, no sharp cut-off; inactive = mostly below about 14%; note: read at 38.3 µM for the half of the compounds with a filed dose; 0% is about no effect
The depositor's hits bear a star; ? = inconclusive; / = no result shown. Unless noted, calls come from the whole dose curve.

SMILES	Shiga toxin inh	NS1 inh	SARS PLP yeast	LmPK inh	Tb PYK inh	CHX counter
O=C(O)Cc1ccc(NC(=O)Nc2cccc(Cl)c2)cc1	-8.8	4.3%	0.3%	-9.3%	-17.8%	-3.3
CC(NC(=O)c1ccc2c(c1)N(Cc1cccc(F)c1)C(=O)c1ccccc1S2)c1ccccc1 (centres undefined)	/	/	/	/	-2.4%	/
O=C(CSc1nc2ccccc2o1)Nc1ccc(N2CCOCC2)c(Cl)c1	81.3*	-62.7%	-14.4%	4.4%	1.4%	53.1*
COc1cc(C(=O)Nc2ccccn2)cc(OC)c1OC	-5.2	1.7%	-1.0%	-6.8%	-2.1%	-4.3
Cc1ccc(NC(=O)Nc2ccc3c(c2)OCO3)c(Br)c1	192.0	-0.8%	2.3%	1.7%	3.1%	43.4*
O=C(N/C(=C/c1ccccc1)C(=O)N1CCCCC1)c1ccccc1	51.0*	-28.6%	-3.2%	-9.9%	0.3%	96.4*
COc1cccc(C2=NOC(C(=O)N3CCOCC3)C2)c1 (centres undefined)	141.4*	-0.2%	0.2%	-14.7%	0.3%	62.7*
CCc1cc(C(=O)Cc2ccc(F)cc2)c(O)cc1O	-7.7	-47.1%	-19.9%	6.4%	-1.2%	-5.3
COc1ccc2ccccc2c1C1NC(=O)NC(C)=C1[N+](=O)[O-] (centres undefined)	14.6	7.9%	3.4%	1.6%	0.5%	1.6
Cc1ccccc1-c1nn2c(=O)cc(CN3CCN(C(=O)c4ccc(C(C)(C)C)cc4)CC3)nc2s1	/	/	/	/	4.1%	/
Cc1occc1C(=O)NNC(=O)c1ccccc1F	40.3	/	-3.8%	?	-7.2%	23.3*
NC(=NCc1ccco1)NC(=O)c1ccccc1	21.1*	0.3%	-4.0%	-1.4%	4.8%	26.9*
CC(=O)c1c(C)[nH]c(C(=O)NC2CCCCC2)c1C	16.0	-4.8%	-0.7%	-2.8%	-1.0%	16.0*
Cc1cc(C(=O)O/N=C(\N)c2ccncc2)ccc1[N+](=O)[O-]	80.5*	2.6%	-1.2%	-11.0%	4.4%	40.9*
Nn1c(SCC(=O)Nc2ccccc2F)nnc1-c1cccs1	/	/	0.0%	/	-3.1%	/
CCN(CC)CCCNC(=S)N1CCN(c2nc(-c3ccc(F)cc3)cs2)CC1	/	17.2%	-1.3%	-3.2%	-15.9%	-12.2
NC(=O)C1(Nc2ccc(Br)cc2)CCCC1	/	/	/	/	-2.6%	/
Nc1ccc(-c2nc3cc(N)ccc3s2)cc1	66.6*	3.4%	4.4%	?	-7.3%	37.5*
CC(=O)c1ccc(NC(=O)Nc2ccccc2)cc1	78.8*	-22.9%	-10.9%	-9.3%	-2.2%	38.3*
Cc1ccc(OCCCSc2n[nH]c(N)n2)cc1	28.4	-3.4%	-1.0%	4.4%	4.3%	15.0*
Cc1csc(N/N=C/c2ccccc2F)n1	56.1*	-20.6%	/	-2.0%	-2.0%	38.5*
O=C(NCCOc1ccc(Cl)cc1)C(=O)NCC1CCCO1 (centres undefined)	-11.4	-0.7%	-0.7%	-8.4%	-1.4%	0.7
CC1=C(c2ccc(C)c(C)c2)S(=O)(=O)N=C1N1CCC(C(=O)NCc2ccc(C)o2)CC1	/	/	/	/	-11.7%	/
CN(C(=O)c1ccc(NC(=O)Cc2cccc(NC(=O)C3CCCN(C(=O)C4CC4)C3)c2)cc1)C1CC1 (centres undefined)	/	/	/	/	-3.6%	/
Cc1ccc(OCC(=O)O/N=C(\N)c2ccccn2)cc1	80.3*	-11.4%	-0.6%	-17.5%	2.1%	50.4*
CCCCCCNCC(=O)N1CCC(Cc2ccccc2)CC1	-3.0	-12.7%	-3.7%	-6.2%	6.2%	-3.3
CCOc1ccc(-c2cn3ccccc3n2)cc1[N+](=O)[O-]	66.8*	-3.3%	-11.5%	-8.1%	-13.1%	37.6*
Cc1ccc(C(=O)O)cc1NC(=O)Nc1ccc2c(c1)OCO2	72.6*	/	-2.8%	-5.0%	-7.8%	19.7*
Cc1ccc2c(c1)N(CC(=O)NCCN1CCOCC1)C(=O)CO2	/	6.4%	/	/	/	/
CCOC(=O)C1CCN(C(=O)Cn2ncc3c4ccccc4n(C)c3c2=O)CC1	/	/	/	/	-4.3%	/
